{"source": "the supplement of paper PMC6555819", "assay_in_all_cases": "PBM binding z-score (relative to random genomic background probes); higher = stronger binding; sequences stand for … in GC…GCGATTGACAGCGTAGAATGAAGG", "key": {"[1]": {"system": "FXR:RXRa (NR concentration 270 nM, RXRa partner concentration 90 nM)", "method_in_brief": "(§1)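 The probes on custom Agilent 4×180K protein-binding microarrays were double-stranded, with 34-nt variable regions bearing direct-repeat seeds, single-nucleotide variants, half-site ablations and random human genomic background sequences. Incubation lasted 1 h with ligand-free nuclear receptor dimers in PBS pH 7.4, 2% milk, 0.02% Triton X-100, 1 mM DTT, 0.2 mg/mL BSA and 0.4 mg/ml salmon testes DNA. Antibodies against each partner (one per run) detected bound dimers, and fluorescence scans were regression-normalized. Binding z-scores take the random background probes as reference.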"}, "[2]": {"system": "LXRa:RXRa (NR concentration 270 nM, RXRa partner concentration 90 nM)", "method_in_brief": "as §1"}, "[3]": {"system": "LXRa homodimer (NR concentration 270 nM)", "method_in_brief": "as §1"}, "[4]": {"system": "LXRb:RXRa (NR concentration 270 nM, RXRa partner concentration 90 nM)", "method_in_brief": "as §1"}, "[5]": {"system": "LXRb homodimer (NR concentration 270 nM)", "method_in_brief": "as §1"}, "[6]": {"system": "PPARa:RXRa (NR concentration 270 nM, RXRa partner concentration 90 nM)", "method_in_brief": "as §1"}, "[7]": {"system": "PPARg:RXRa (NR concentration 180 nM, RXRa partner concentration 90 nM)", "method_in_brief": "as §1"}, "[8]": {"system": "PPARg:RXRa 270nM:90nM, anti-RXR (NR concentration 270 nM, RXRa partner concentration 90 nM)", "method_in_brief": "as §1"}, "[9]": {"system": "PPARg:RXRa 30nM:10nM, anti-RXR (NR concentration 30 nM, RXRa partner concentration 10 nM)", "method_in_brief": "as §1"}, "[10]": {"system": "PPARg:RXRa 90nM:30nM, anti-RXR (NR concentration 90 nM, RXRa partner concentration 30 nM)", "method_in_brief": "as §1"}}, "data": [{"sequence": "CCTTACTGGTCAAGGTTATAGCACGGGTGGTACG", "values": [{"measurement": "PBM binding z-score", "setting": "[1]", "value": 0.733}, {"measurement": "PBM binding z-score", "setting": "[2]", "value": 0.968}, {"measurement": "PBM binding z-score", "setting": "[3]", "value": 0.49}, {"measurement": "PBM binding z-score", "setting": "[4]", "value": 0.767}, {"measurement": "PBM binding z-score", "setting": "[5]", "value": 0.339}, {"measurement": "PBM binding z-score", "setting": "[6]", "value": 1.43}, {"measurement": "PBM binding z-score", "setting": "[7]", "value": 0.792}, {"measurement": "PBM binding z-score", "setting": "[8]", "value": 1.03}, {"measurement": "PBM binding z-score", "setting": "[9]", "value": 0.301}, {"measurement": "PBM binding z-score", "setting": "[10]", "value": 0.959}]}, {"sequence": "AGAATGAGGTTAAGACCAGGGAAACAGAATACAT", "values": [{"measurement": "PBM binding z-score", "setting": "[1]", "value": 2.32}, {"measurement": "PBM binding z-score", "setting": "[2]", "value": 1.88}, {"measurement": "PBM binding z-score", "setting": "[3]", "value": -0.015}, {"measurement": "PBM binding z-score", "setting": "[4]", "value": 1.61}, {"measurement": "PBM binding z-score", "setting": "[5]", "value": -0.233}, {"measurement": "PBM binding z-score", "setting": "[6]", "value": 3.48}, {"measurement": "PBM binding z-score", "setting": "[7]", "value": 2.1}, {"measurement": "PBM binding z-score", "setting": "[8]", "value": 2.15}, {"measurement": "PBM binding z-score", "setting": "[9]", "value": 0.945}, {"measurement": "PBM binding z-score", "setting": "[10]", "value": 1.71}]}, {"sequence": "CCGACTGGGGTAAAGGTTACCATACTCAGTACGA", "values": [{"measurement": "PBM binding z-score", "setting": "[1]", "value": 1.25}, {"measurement": "PBM binding z-score", "setting": "[2]", "value": 1.37}, {"measurement": "PBM binding z-score", "setting": "[3]", "value": -0.204}, {"measurement": "PBM binding z-score", "setting": "[4]", "value": 2.11}, {"measurement": "PBM binding z-score", "setting": "[5]", "value": -0.702}, {"measurement": "PBM binding z-score", "setting": "[6]", "value": 5.22}, {"measurement": "PBM binding z-score", "setting": "[7]", "value": 11.1}, {"measurement": "PBM binding z-score", "setting": "[8]", "value": 9.31}, {"measurement": "PBM binding z-score", "setting": "[9]", "value": 8.82}, {"measurement": "PBM binding z-score", "setting": "[10]", "value": 10.7}]}, {"sequence": "AGTCAAAGTTCATCTAGGGAACGTAAGATATGCT", "values": [{"measurement": "PBM binding z-score", "setting": "[1]", "value": 6.67}, {"measurement": "PBM binding z-score", "setting": "[2]", "value": 5.95}, {"measurement": "PBM binding z-score", "setting": "[3]", "value": 4.72}, {"measurement": "PBM binding z-score", "setting": "[4]", "value": 3.68}, {"measurement": "PBM binding z-score", "setting": "[5]", "value": 1.64}, {"measurement": "PBM binding z-score", "setting": "[6]", "value": 4.69}, {"measurement": "PBM binding z-score", "setting": "[7]", "value": 6.38}, {"measurement": "PBM binding z-score", "setting": "[8]", "value": 6.34}, {"measurement": "PBM binding z-score", "setting": "[9]", "value": 3.44}, {"measurement": "PBM binding z-score", "setting": "[10]", "value": 5.6}]}, {"sequence": "CAAACTAGGTAAAGAGGTCAAAGTCCGCTTCCCG", "values": [{"measurement": "PBM binding z-score", "setting": "[1]", "value": 4.77}, {"measurement": "PBM binding z-score", "setting": "[2]", "value": 5.01}, {"measurement": "PBM binding z-score", "setting": "[3]", "value": 4.55}, {"measurement": "PBM binding z-score", "setting": "[4]", "value": 4.65}, {"measurement": "PBM binding z-score", "setting": "[5]", "value": 1.08}, {"measurement": "PBM binding z-score", "setting": "[6]", "value": 5.7}, {"measurement": "PBM binding z-score", "setting": "[7]", "value": 6.6}, {"measurement": "PBM binding z-score", "setting": "[8]", "value": 6.92}, {"measurement": "PBM binding z-score", "setting": "[9]", "value": 5.17}, {"measurement": "PBM binding z-score", "setting": "[10]", "value": 7.2}]}, {"sequence": "AATACAGGCTCACTAGGCCAGAGTAGGTACGAAT", "values": [{"measurement": "PBM binding z-score", "setting": "[1]", "value": -0.561}, {"measurement": "PBM binding z-score", "setting": "[2]", "value": -0.71}, {"measurement": "PBM binding z-score", "setting": "[3]", "value": -0.282}, {"measurement": "PBM binding z-score", "setting": "[4]", "value": -0.839}, {"measurement": "PBM binding z-score", "setting": "[5]", "value": -0.695}, {"measurement": "PBM binding z-score", "setting": "[6]", "value": -0.441}, {"measurement": "PBM binding z-score", "setting": "[7]", "value": 0.692}, {"measurement": "PBM binding z-score", "setting": "[8]", "value": 0.176}, {"measurement": "PBM binding z-score", "setting": "[9]", "value": 0.027}, {"measurement": "PBM binding z-score", "setting": "[10]", "value": -0.114}]}, {"sequence": "TCTCGTTGGTCAAAGGTCACACACTCGAAATGCG", "values": [{"measurement": "PBM binding z-score", "setting": "[1]", "value": 6.33}, {"measurement": "PBM binding z-score", "setting": "[2]", "value": 5.68}, {"measurement": "PBM binding z-score", "setting": "[3]", "value": 4.45}, {"measurement": "PBM binding z-score", "setting": "[4]", "value": 5.88}, {"measurement": "PBM binding z-score", "setting": "[5]", "value": 2.23}, {"measurement": "PBM binding z-score", "setting": "[6]", "value": 6.57}, {"measurement": "PBM binding z-score", "setting": "[7]", "value": 9.51}, {"measurement": "PBM binding z-score", "setting": "[8]", "value": 8.55}, {"measurement": "PBM binding z-score", "setting": "[9]", "value": 7.87}, {"measurement": "PBM binding z-score", "setting": "[10]", "value": 9.27}]}, {"sequence": "ATCTCTAGTTAAAGTTCAGTGAAAGATCGATAGA", "values": [{"measurement": "PBM binding z-score", "setting": "[1]", "value": 1.49}, {"measurement": "PBM binding z-score", "setting": "[2]", "value": 2.07}, {"measurement": "PBM binding z-score", "setting": "[3]", "value": 2.94}, {"measurement": "PBM binding z-score", "setting": "[4]", "value": 1.57}, {"measurement": "PBM binding z-score", "setting": "[5]", "value": 1.33}, {"measurement": "PBM binding z-score", "setting": "[6]", "value": 1.78}, {"measurement": "PBM binding z-score", "setting": "[7]", "value": 1.74}, {"measurement": "PBM binding z-score", "setting": "[8]", "value": 3.2}, {"measurement": "PBM binding z-score", "setting": "[9]", "value": 1.74}, {"measurement": "PBM binding z-score", "setting": "[10]", "value": 2.89}]}, {"sequence": "CCAACTGGGGCAAGGTTACCATAACGCACAGCCA", "values": [{"measurement": "PBM binding z-score", "setting": "[1]", "value": 0.213}, {"measurement": "PBM binding z-score", "setting": "[2]", "value": 0.726}, {"measurement": "PBM binding z-score", "setting": "[3]", "value": -0.0339}, {"measurement": "PBM binding z-score", "setting": "[4]", "value": 0.872}, {"measurement": "PBM binding z-score", "setting": "[5]", "value": -0.862}, {"measurement": "PBM binding z-score", "setting": "[6]", "value": 2.49}, {"measurement": "PBM binding z-score", "setting": "[7]", "value": 4.28}, {"measurement": "PBM binding z-score", "setting": "[8]", "value": 4.62}, {"measurement": "PBM binding z-score", "setting": "[9]", "value": 2.01}, {"measurement": "PBM binding z-score", "setting": "[10]", "value": 4.22}]}, {"sequence": "CCTAGCAGGCCAATCTGGGTGACTCAAGGCTTGA", "values": [{"measurement": "PBM binding z-score", "setting": "[1]", "value": -0.438}, {"measurement": "PBM binding z-score", "setting": "[2]", "value": -0.53}, {"measurement": "PBM binding z-score", "setting": "[3]", "value": -0.891}, {"measurement": "PBM binding z-score", "setting": "[4]", "value": -0.476}, {"measurement": "PBM binding z-score", "setting": "[5]", "value": -0.85}, {"measurement": "PBM binding z-score", "setting": "[6]", "value": 1.26}, {"measurement": "PBM binding z-score", "setting": "[7]", "value": 0.507}, {"measurement": "PBM binding z-score", "setting": "[8]", "value": 0.524}, {"measurement": "PBM binding z-score", "setting": "[9]", "value": -0.938}, {"measurement": "PBM binding z-score", "setting": "[10]", "value": -0.00968}]}, {"sequence": "CGTCCAAGGTCAGGGAGGTCAGTGAATGCCGAGT", "values": [{"measurement": "PBM binding z-score", "setting": "[1]", "value": 6.32}, {"measurement": "PBM binding z-score", "setting": "[2]", "value": 5.28}, {"measurement": "PBM binding z-score", "setting": "[3]", "value": 2.42}, {"measurement": "PBM binding z-score", "setting": "[4]", "value": 4.43}, {"measurement": "PBM binding z-score", "setting": "[5]", "value": 0.00503}, {"measurement": "PBM binding z-score", "setting": "[6]", "value": 5.2}, {"measurement": "PBM binding z-score", "setting": "[7]", "value": 4.29}, {"measurement": "PBM binding z-score", "setting": "[8]", "value": 4.63}, {"measurement": "PBM binding z-score", "setting": "[9]", "value": 0.9}, {"measurement": "PBM binding z-score", "setting": "[10]", "value": 3.13}]}, {"sequence": "TCATATATGTAAAAGGTGAAAGTCGGTGTGGTAA", "values": [{"measurement": "PBM binding z-score", "setting": "[1]", "value": 0.511}, {"measurement": "PBM binding z-score", "setting": "[2]", "value": 1.25}, {"measurement": "PBM binding z-score", "setting": "[3]", "value": -0.0169}, {"measurement": "PBM binding z-score", "setting": "[4]", "value": 1.75}, {"measurement": "PBM binding z-score", "setting": "[5]", "value": 0.0133}, {"measurement": "PBM binding z-score", "setting": "[6]", "value": 3.72}, {"measurement": "PBM binding z-score", "setting": "[7]", "value": 5.15}, {"measurement": "PBM binding z-score", "setting": "[8]", "value": 6.15}, {"measurement": "PBM binding z-score", "setting": "[9]", "value": 5.45}, {"measurement": "PBM binding z-score", "setting": "[10]", "value": 7}]}]}
